What follows are compounds tested against Neurogenic locus notch homolog protein 3 (Homo sapiens) (UniProt Q9UM47) (assay: small molecules binding NOTCH3 protein – biochemical, 635/667 nm fluorescence, primary screen (AID 1096)). Details: small-molecule microarray, 635 nm fluorescence, higher = more signal.
Neurogenic locus notch homolog protein 3 (Homo sapiens), sequence (Q9UM47 whole entry, looked up): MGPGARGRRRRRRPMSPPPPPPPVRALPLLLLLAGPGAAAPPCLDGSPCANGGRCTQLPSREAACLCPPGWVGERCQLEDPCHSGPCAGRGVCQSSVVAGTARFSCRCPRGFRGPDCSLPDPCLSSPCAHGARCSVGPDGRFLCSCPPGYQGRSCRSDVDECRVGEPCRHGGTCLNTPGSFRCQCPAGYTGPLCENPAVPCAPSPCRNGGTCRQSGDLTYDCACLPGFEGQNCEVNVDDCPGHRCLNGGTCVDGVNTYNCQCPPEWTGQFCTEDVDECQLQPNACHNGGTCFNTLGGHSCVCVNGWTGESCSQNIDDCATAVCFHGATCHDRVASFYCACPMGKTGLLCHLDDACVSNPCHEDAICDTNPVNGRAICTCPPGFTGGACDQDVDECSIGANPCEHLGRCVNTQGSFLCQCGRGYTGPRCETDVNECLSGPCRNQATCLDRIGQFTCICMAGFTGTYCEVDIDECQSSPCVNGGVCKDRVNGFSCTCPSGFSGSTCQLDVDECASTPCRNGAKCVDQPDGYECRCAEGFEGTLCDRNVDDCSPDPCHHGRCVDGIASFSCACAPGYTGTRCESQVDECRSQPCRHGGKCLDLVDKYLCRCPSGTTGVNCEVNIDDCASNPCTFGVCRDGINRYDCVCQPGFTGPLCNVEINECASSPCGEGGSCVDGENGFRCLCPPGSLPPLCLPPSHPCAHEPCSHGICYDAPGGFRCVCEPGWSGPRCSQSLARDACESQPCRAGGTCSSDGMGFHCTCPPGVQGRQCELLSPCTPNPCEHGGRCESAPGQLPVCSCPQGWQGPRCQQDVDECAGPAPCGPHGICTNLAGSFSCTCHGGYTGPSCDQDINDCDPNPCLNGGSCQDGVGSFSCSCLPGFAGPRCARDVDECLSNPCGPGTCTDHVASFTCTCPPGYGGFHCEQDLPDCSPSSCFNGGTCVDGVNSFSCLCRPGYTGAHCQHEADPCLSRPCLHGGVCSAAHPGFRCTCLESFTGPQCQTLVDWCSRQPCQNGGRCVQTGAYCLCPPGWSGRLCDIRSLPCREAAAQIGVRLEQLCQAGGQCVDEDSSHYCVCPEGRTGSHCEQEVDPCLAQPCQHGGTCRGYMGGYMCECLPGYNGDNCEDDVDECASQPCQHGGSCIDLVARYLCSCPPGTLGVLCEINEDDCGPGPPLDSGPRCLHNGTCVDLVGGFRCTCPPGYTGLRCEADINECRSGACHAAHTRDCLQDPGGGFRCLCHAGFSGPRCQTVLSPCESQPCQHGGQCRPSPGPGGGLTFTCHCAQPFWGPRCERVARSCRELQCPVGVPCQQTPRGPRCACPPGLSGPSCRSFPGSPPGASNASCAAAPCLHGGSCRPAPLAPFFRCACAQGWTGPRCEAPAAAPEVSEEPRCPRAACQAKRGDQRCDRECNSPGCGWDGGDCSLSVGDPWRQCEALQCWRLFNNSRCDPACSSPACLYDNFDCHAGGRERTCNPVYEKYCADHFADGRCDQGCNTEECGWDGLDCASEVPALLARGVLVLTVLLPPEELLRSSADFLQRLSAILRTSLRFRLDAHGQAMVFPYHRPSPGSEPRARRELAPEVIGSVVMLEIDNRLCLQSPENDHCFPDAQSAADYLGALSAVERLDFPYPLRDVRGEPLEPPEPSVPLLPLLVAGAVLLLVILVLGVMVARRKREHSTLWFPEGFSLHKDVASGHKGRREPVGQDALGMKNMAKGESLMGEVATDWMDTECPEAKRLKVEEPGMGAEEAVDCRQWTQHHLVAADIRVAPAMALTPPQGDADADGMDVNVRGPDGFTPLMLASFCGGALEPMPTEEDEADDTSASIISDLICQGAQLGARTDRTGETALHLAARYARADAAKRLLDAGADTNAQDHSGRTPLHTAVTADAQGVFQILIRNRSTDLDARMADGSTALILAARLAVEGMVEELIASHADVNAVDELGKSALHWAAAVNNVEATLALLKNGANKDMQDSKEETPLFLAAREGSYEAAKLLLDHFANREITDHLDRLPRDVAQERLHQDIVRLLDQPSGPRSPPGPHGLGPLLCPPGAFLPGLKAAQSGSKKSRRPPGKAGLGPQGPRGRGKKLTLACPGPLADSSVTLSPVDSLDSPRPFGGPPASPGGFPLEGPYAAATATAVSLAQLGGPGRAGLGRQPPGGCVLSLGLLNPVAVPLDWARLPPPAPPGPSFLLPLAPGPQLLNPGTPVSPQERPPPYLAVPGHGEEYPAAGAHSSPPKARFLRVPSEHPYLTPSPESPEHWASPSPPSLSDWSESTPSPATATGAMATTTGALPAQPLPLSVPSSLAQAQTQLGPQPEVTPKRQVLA

Compound | composite z-score
O=c1cccc(CCc2ccccc2)o1 | 0.621
COc1ccc([Si](C)(C)[C@H]2[C@H](CCn3cc(CCO)nn3)O[C@@]3(C(=O)N(Cc4ccc(N5CCOC5=O)cc4)c4ccccc43)[C@@H]2C)cc1 | 0.928
C=CC[C@@H](OC(=O)Nc1ccc(OC)cc1)c1ccc(O)c2ccccc12 | 1.05
CC(c1ccccc1)C(O)C1C=CC2C(=O)NC(=O)C2N1Nc1ccccn1 (stereo unspecified) | 1.12
CC(C)CNC(=O)[C@@H]1c2ccccc2C(=O)N(Cc2cc(C(F)(F)F)cc(C(F)(F)F)c2)[C@H]1c1ccc(CO)cc1 | -0.977
C[C@]1(C(=O)NCc2ccccc2)c2ccccc2C(=O)N(Cc2cc(F)cc(C(F)(F)F)c2)[C@H]1c1ccc(CO)cc1 | -1.37
O=C1O[C@H](c2ccccc2)[C@H](c2ccccc2)N2[C@H]1[C@@H](C(=O)Nc1nc3ccccc3s1)[C@]1(C(=O)Nc3ccccc31)[C@H]2c1ccc(O)cc1 | 1.15
CN(C)CCCNC(=O)[C@@]1(Cc2ccccc2I)c2ccccc2C(=O)N(Cc2ccccc2C(F)(F)F)[C@H]1c1ccc(CO)cc1 | -0.848
CCCCCN1CC=CC23O[C@@H]4C=CCOC(=O)[C@@H]4[C@H]2C(=O)N(CCCO)[C@@H]3C1=O (stereo partly specified) | 0.0152
C=C(CCCC)/C(=C/C[C@H](OC(C)=O)c1ccc(CO)o1)c1cnc2ccccc2c1 | 1.07
CC(C)NC(=O)[C@@]1(Cc2ccccc2I)c2ccccc2C(=O)N(Cc2ccccc2)[C@H]1c1ccc(CO)cc1 | 1.09
O=C1C2C=CC(C(O)c3ccc(B(O)O)cc3)N(Nc3ccccc3)C2C(=O)N1c1ccccc1 (stereo unspecified) | -0.085
O=C1C[C@]2(c3ccc([N+](=O)[O-])cc3)C(=O)N(CC(F)(F)F)c3cc(CO)ccc3[C@H]2N1CC12CC3CC(CC(C3)C1)C2 | -0.234
N#Cc1ccc(NN2C(C(O)c3cccs3)C=CC3C(=O)N(c4ccccc4)C(=O)C32)cc1 (stereo unspecified) | 0.708
COCCOC(=O)N1C(=O)[C@@]2(c3cc(C#CCNC(N)=O)ccc31)[C@H](C(=O)N1CCc3cc(OC)c(OC)cc3C1)[C@H]1C(=O)O[C@H](c3ccccc3)[C@H](c3ccccc3)N1[C@@H]2c1ccc(OCCO)cc1 | 1.13
CC(=O)Nc1cc(Br)ccc1C(=O)O | 0.482
C=CCOC(=O)[C@@H]1[C@H]2C(=O)O[C@H](c3ccccc3)[C@H](c3ccccc3)N2[C@H](c2ccc(OCCOC(=O)[C@@H]3C[C@@H]4C(=O)N[C@@H](Cc5ccccc5)C(=O)N4[C@@H]3c3cccc(OCCO)c3)cc2)[C@@]12C(=O)Nc1ccc(I)cc12 | 0.974
[N-]=[N+]=NCc1ccccc1C[C@]1(C(=O)O)N=C(c2ccc(OCCCO)cc2)O[C@H]1c1ccccc1CN=[N+]=[N-] | 0.759

Compound | composite z-score
NCCCCCNC(=O)[C@H]1C[C@H]2C(=O)NCC(=O)N2[C@H]1c1cccc(OCCO)c1 | 0.6
COc1cc2c(cc1OC)CN(C(=O)[C@@H]1[C@H]3C(=O)O[C@H](c4ccccc4)[C@H](c4ccccc4)N3[C@H](c3ccccc3OCCO)[C@@]13C(=O)Nc1ccc(C#CCNC(N)=O)cc13)CC2 | 1.08
C=C(COC)C(=O)CC[C@H](OC(C)=O)c1cccc(OCCO)c1 | -0.902
CCOC(=O)C[C@H]1[C@H](OC(=O)Cc2ccc3c(c2)OCO3)[C@@H](NC(=O)C2CCCCC2)c2cc(OCCCO)ccc2N1C(=O)Cc1ccc(OC)cc1 | 0.892
COCCOC(=O)N1C(=O)[C@@]2(c3cc(C#CCNC(N)=O)ccc31)[C@H](c1ccc(OCCO)cc1)N1[C@H](c3ccccc3)[C@H](c3ccccc3)OC(=O)[C@H]1[C@@H]2C(=O)N1CCc2cc(OC)c(OC)cc2C1 | 0.983
COCCOC(=O)N1C(=O)[C@@]2(c3cc(C#CC4(O)CCCCCC4)ccc31)[C@H](C(=O)N1CCCCCCC1)[C@H]1C(=O)O[C@H](c3ccccc3)[C@H](c3ccccc3)N1[C@@H]2c1ccccc1OCCO | 1.05
C=C(COC)/C(=C/C[C@H](OC(=O)c1ccncc1)c1cccc(OCCO)c1)c1cc(C(=O)OC)ccc1OC | 0.679
COc1c(C)cc(-c2cc3c(c(-c4ccc(Oc5ccccc5)cc4)n2)[Si](C(C)C)(C(C)C)OC3)cc1C | -0.386
CCOC(=O)C1=CCC(c2ccc(C#N)cc2)N(S(=O)(=O)c2ccc(C)cc2)C1 (stereo unspecified) | 1.09
CCOC(=O)C1=C[C@@H](C(C)C)N(S(=O)(=O)c2ccc(C)cc2)[C@H]1c1ccc(C(C)C)cc1 | 1.09
CCOC(=O)C1=CCC(C(C)(C)C)N(S(=O)(=O)c2ccc(C)cc2)C1 (stereo unspecified) | 1.13
CCCCC=C[C@@H](NC(=O)c1ccco1)c1ccccc1 | 0.657
CC(C)(C)N1CC=CC23O[C@@H]4C=CCOC(=O)[C@@H]4[C@H]2C(=O)N(CCCCCO)[C@@H]3C1=O (stereo partly specified) | -0.374
O=C1C=CC(=O)[C@@H]2CC(COc3ccccc3)=C3[C@@H](CCc4ccccc4)OB(O)C[C@@H]3[C@H]12 | 0.49
Cc1ccccc1C(O)C1C=CC2C(=O)N(C)C(=O)C2N1N1CCCCC1 (stereo unspecified) | 1.13
CCOC(=O)C[C@H]1[C@H](OC(=O)c2ccc(C(=O)c3ccccc3)cc2)[C@@H](NC(=O)C2CCCCC2)c2cc(OCCCO)ccc2N1C(=O)c1ccccc1 | -0.215
Cc1ccc(S[C@]2(C(=O)NCC(C)C)CC(=O)N(Cc3ccccc3Cl)[C@@H]2c2ccc(CO)cc2)cc1 | -1.5
COc1cccc(C(=O)O[C@H]2CC[C@]3(C)C4=C(CCC3C2(C)C)[C@]2(C)CC[C@H]([C@H](C)CCCC(C)C)[C@@]2(C)CC4)c1 (stereo partly specified) | 0.618
